Rv3671c inh – inhibits the M. tuberculosis serine protease Rv3671c. 0.048% of 320,000 active. inhibition, % at 5.96 µM. AID 2606; in the data active = inhibition above about 38%;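 also: extracellular domain of Rv3671c used as enzyme; 0% = enzyme with DMSO and 100% = no enzyme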
Mtb bLac sens – beta-lactam sensitization of Mtb H37Rv | M. tuberculosis H37Rv growth with meropenem, percent inhibition | 0.27% of 330,000 active | inhibition, % at 25 µM | AID 434955; call rule not given here;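 also: growth measured after seven days incubation then overnight dye step; 0% = bacteria only wells and 100% = bacteria with antibiotic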
FBA Mtb inh – inhibitors of M. tuberculosis fructose-bisphosphate aldolase; inhibition, % at 1 µM; purified M. tuberculosis FBA, fluorescence read-out; 2.3% of 360,000 active; in the data active = inhibition above about 27%;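 also: 0% = vehicle and 100% = reference inhibitor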
RecA intein inh – blocks M. tuberculosis RecA intein splicing; cell-free RecA intein splicing, fluorescence; 0.75% of 290,000 active; AID 2221; P9WHJ3; inhibition, % (no concentration beside the values); in the data active = inhibition above about 30%;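 also: 0% = vehicle wells and 100% = reference inhibitor control wells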
GDH-TPI inh – inhibits GDH-TPI coupling enzymes, artifact for Mtb FBA screen; GDH-TPI coupled enzyme counterscreen, NADH absorbance; inhibition, % at 4.8 µM; 1.2% of 360,000 active; in the data active = inhibition above about 30%;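 also: 0% = DMSO wells and 100% = wells lacking the enzyme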
UGM FP inh – blocks M. tuberculosis UGM enzyme; P9WIQ1; purified UGM, fluorescence polarization probe displacement; inhibition, % at 10 µM; 0.06% of 320,000 active; AID 504406; in the data active = inhibition above about 10%, passing the limit was not always enough
Target sequence (P9WIQ1 whole entry, looked up): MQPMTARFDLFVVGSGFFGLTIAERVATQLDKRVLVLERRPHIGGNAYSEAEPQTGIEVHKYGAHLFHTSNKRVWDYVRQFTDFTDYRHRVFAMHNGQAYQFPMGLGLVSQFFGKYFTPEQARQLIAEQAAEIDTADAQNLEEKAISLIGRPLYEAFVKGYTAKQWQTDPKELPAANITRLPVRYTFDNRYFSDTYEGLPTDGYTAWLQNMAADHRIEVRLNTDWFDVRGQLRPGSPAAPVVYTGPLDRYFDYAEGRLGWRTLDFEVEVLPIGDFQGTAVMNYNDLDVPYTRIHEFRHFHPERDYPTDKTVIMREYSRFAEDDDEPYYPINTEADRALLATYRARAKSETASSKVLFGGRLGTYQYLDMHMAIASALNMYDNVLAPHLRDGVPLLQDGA
An asterisk follows results filed as active; ! = not confirmed by another sample. A selection: hits, their analogues and other compounds. The true share with any hit is near 4%.

CC(C)NC(=O)N(C)C[C@H]1Oc2ccc(NC(=O)CCC(F)(F)F)cc2C(=O)N([C@H](C)CO)C[C@@H]1C was read as Rv3671c inh 1, Mtb bLac sens 2, FBA Mtb inh 4, GDH-TPI inh 10 and UGM FP inh 0.
Screening O=C(N/N=C/c1cc(Br)c(Br)o1)C(O)c1ccccc1 (stereo not drawn) returned Rv3671c inh 2, Mtb bLac sens -9, FBA Mtb inh 1, RecA intein inh 1, GDH-TPI inh 11 and UGM FP inh 0.
For Cc1cc(C=O)c(O)cc1O the results were Rv3671c inh -1, Mtb bLac sens 4, FBA Mtb inh -5, RecA intein inh -2, GDH-TPI inh 52* and UGM FP inh 3.
Screening COc1cc(/C=C(\CC(=O)O)c2nc3ccccc3s2)cc(OC)c1O returned Rv3671c inh 7, Mtb bLac sens 4, FBA Mtb inh 7, RecA intein inh -23, GDH-TPI inh 39* and UGM FP inh 0.
For Nc1nc(NCCOCCO)nc(NCC2CCCO2)c1[N+](=O)[O-] (stereo not drawn) the results were Rv3671c inh 3, Mtb bLac sens 2, FBA Mtb inh -1, RecA intein inh -1, GDH-TPI inh 43* and UGM FP inh -1.
For COc1ccc(C(=O)c2no[n+]([O-])c2C(=O)c2ccc(OC)cc2)cc1 the results were Rv3671c inh 4, Mtb bLac sens -6, FBA Mtb inh 0, RecA intein inh 4, GDH-TPI inh 8 and UGM FP inh 0.
CCc1cc(=O)oc2cc(C)c(CN3CCCC3)c(O)c12 was read as Rv3671c inh 1, Mtb bLac sens 32, FBA Mtb inh -1, RecA intein inh -5, GDH-TPI inh 21 and UGM FP inh 0.
Cc1cc(=O)oc2c(C)c(OC(C)C(=O)NCC3CCC(C(=O)O)CC3)ccc12 (stereo not drawn) was read as Rv3671c inh 6, Mtb bLac sens 3, FBA Mtb inh 4, RecA intein inh 0, GDH-TPI inh 13 and UGM FP inh -1.
Cc1cccc(-n2c(O)c(C=Nc3ccccc3-c3n[nH]c(=S)[nH]c3=O)c3ccccc3c2=O)n1 was read as Rv3671c inh 11, Mtb bLac sens -1, FBA Mtb inh 5, RecA intein inh -2, GDH-TPI inh 37* and UGM FP inh 1.
For COc1ccc(-c2c(C#Cc3ccsc3)c3cc(-c4ccc5[nH]ccc5c4)ccc3n2C)cc1 the results were Rv3671c inh 1, Mtb bLac sens -2, FBA Mtb inh 18, GDH-TPI inh 47* and UGM FP inh 0.
COc1ccc(/C=C2\SC(=O)N(CCC(=O)N3CCCCC3CCO)C2=O)cc1 (stereo not drawn) was read as Rv3671c inh -5, Mtb bLac sens 1, FBA Mtb inh 0, RecA intein inh 6, GDH-TPI inh 40* and UGM FP inh 0.
`Cc1ccc(CCNC(=O)C2CCCN(S(=O)(=O)c3c(C)noc3/C=C/N(C)C)C2)cc1` (stereo not drawn) gave Rv3671c inh -9, Mtb bLac sens -8, FBA Mtb inh -2, GDH-TPI inh 53* and UGM FP inh 0.
`Cc1ccc2cc3cc(C(=O)N4CC(C)CC(C)C4)oc3nc2c1` (stereo not drawn) gave Rv3671c inh -58, Mtb bLac sens 65, FBA Mtb inh -1, GDH-TPI inh 30 and UGM FP inh 3.
Screening Oc1c(Br)cc(/C=N/NC(=S)NCc2ccco2)cc1Br returned Rv3671c inh 2, Mtb bLac sens 2, FBA Mtb inh 11, RecA intein inh 3, GDH-TPI inh 33* and UGM FP inh 3.
For NC(N)=NC(=O)c1nc(Cl)c(N)nc1N the results were Rv3671c inh -3, Mtb bLac sens 4, FBA Mtb inh 33*!, RecA intein inh -1, GDH-TPI inh 39*! and UGM FP inh 0.
Screening CC(C)c1c(C(=O)N/N=C/c2ccncc2)nnn1-c1nonc1N returned Rv3671c inh -5, Mtb bLac sens 10, FBA Mtb inh -2, RecA intein inh -1, GDH-TPI inh -7 and UGM FP inh -1.
O=C(/C=C/c1ccccc1O)c1ccco1 was read as Rv3671c inh 2, Mtb bLac sens 95, FBA Mtb inh -4, RecA intein inh 0, GDH-TPI inh 33* and UGM FP inh 1.
For CCOC(=O)/C(=N\Nc1ccccc1Cl)N1CC(C)OC(C)C1 (stereo not drawn) the results were Rv3671c inh 6, Mtb bLac sens -6, FBA Mtb inh 2, RecA intein inh -5, GDH-TPI inh 15 and UGM FP inh -4.
CN(C)c1oc(-c2ccccc2F)nc1C#N was read as Rv3671c inh 3, Mtb bLac sens 4, FBA Mtb inh active, RecA intein inh 0, GDH-TPI inh 22 and UGM FP inh 2.
`CC(C)n1c(SCC(=O)NC2CC2)nnc1-c1ccco1` gave Rv3671c inh -2, Mtb bLac sens -1, FBA Mtb inh 1, RecA intein inh -3, GDH-TPI inh 5 and UGM FP inh 2.
COCCCNc1oc(-c2ccccc2OC)nc1C#N was read as Rv3671c inh 3, FBA Mtb inh active, RecA intein inh -1, GDH-TPI inh 40* and UGM FP inh -1.
Screening O=C(NN=Cc1ccc2c(c1)OCO2)NN=Cc1ccc2c(c1)OCO2 returned FBA Mtb inh -1 and GDH-TPI inh 38*.
O=S1(=O)N=C(N/N=C/c2cccs2)c2ccccc21 was read as Rv3671c inh 7, Mtb bLac sens 5, FBA Mtb inh -3, RecA intein inh 0, GDH-TPI inh 39* and UGM FP inh 1.
COCc1[nH]nc2c1C(c1ccccc1OC)C(C#N)=C(N)O2 (stereo not drawn) was read as Rv3671c inh -1, Mtb bLac sens 0, FBA Mtb inh 2, RecA intein inh 62*, GDH-TPI inh -2 and UGM FP inh 2.
Screening COCc1nc(-c2ccc(-c3ccc(OC)cc3)nc2OC)no1 returned Rv3671c inh -6, Mtb bLac sens 63, FBA Mtb inh active, RecA intein inh 3 and GDH-TPI inh 17.
For COc1ccccc1CN1CC(=O)N2CSC[C@H]2C1=O the results were Rv3671c inh -5, Mtb bLac sens 6, FBA Mtb inh 2, RecA intein inh -4, GDH-TPI inh 3 and UGM FP inh 0.
CCC(C)NC(=O)CCC(=O)Nc1ccc2nc(N3CC(C)CC(C)C3)cc(C)c2c1 (stereo not drawn) was read as Rv3671c inh 8, Mtb bLac sens 18, FBA Mtb inh 10, RecA intein inh -6, GDH-TPI inh 15 and UGM FP inh -1.
For CCn1cc(/C=C(\NC(=O)c2ccccc2)C(=O)NCCCN2CCOCC2)c2ccccc21 the results were Rv3671c inh 4, Mtb bLac sens -4, FBA Mtb inh -2, RecA intein inh -5, GDH-TPI inh 40* and UGM FP inh 2.
`CCOC(=O)c1cc(=O)n(Cc2ccccc2C)c2ccccc12` gave Rv3671c inh 2, Mtb bLac sens 58, FBA Mtb inh 2, RecA intein inh 6, GDH-TPI inh -4 and UGM FP inh -1.

Source: PubChem BioAssay (several laboratories)
